In the antibiotic and cytotoxicity screens of Wong et al. (2023):
The whole screen tested about 39,000 compounds, of which about 3,300 (8.5%) were called active. For the sample, actives were picked, then their nearest neighbours and some compounds at random.

system: HepG2; assay: cytotoxicity call (relative viability < 0.9); conditions: 10 µM

| Compound | cytotoxicity call |
| --- | --- |
| C=CCC[C@H](Cc1ccc(F)cc1)C(=O)O[C@H](CNC(=O)[C@@H](CC=C)CC(=O)N[C@@H](CO)Cc1ccccc1)c1ccccc1 | inactive |
| CCCCC(=O)OC1(C(=O)CO)C(C)CC2C3CCC4=CC(=O)C=CC4(C)C3(F)C(O)CC21C (configuration not stated) | inactive |
| COc1ccc(C(C)=O)c(O)c1 | inactive |
| C[C@@H]1CN([C@@H](C)CO)S(=O)(=O)c2ccc(C#C[C@@H](C)O)cc2O[C@H]1CN(C)C(=O)CN(C)C | inactive |
| Cc1ccc(S(=O)(=O)N(C)C[C@H]2Oc3ccc(NS(=O)(=O)c4cccs4)cc3C(=O)N([C@H](C)CO)C[C@@H]2C)cc1 | inactive |
| O=C1CNCCN1C1CCCC1 | inactive |
| C[C@@H]1CCCCO[C@H](CN(C)S(=O)(=O)c2ccc(F)cc2)[C@@H](C)CN([C@@H](C)CO)C(=O)c2cc(NC(=O)Cc3ccccc3)ccc2O1 | active |
| Cl.O=c1n(CCCN2CCN(c3cccc(Cl)c3)CC2)nc2ccccn12 | inactive |
| O=C(C=Cc1ccc(O)c(O)c1)C=C(O)C=Cc1ccc(O)c(O)c1 | active |
| C[C@H]1CN([C@@H](C)CO)C(=O)Cc2cc(NC(=O)Nc3ccc(C(F)(F)F)cc3)ccc2O[C@H]1CN(C)Cc1ccc2c(c1)OCO2 | inactive |
| COc1ccc(NC(=O)Nc2ccc3c(c2)C(=O)N([C@H](C)CO)C[C@@H](C)[C@@H](CN(C)Cc2ccccc2)OCCCC[C@H](C)O3)cc1 | inactive |
| C[C@@H]1CCCCO[C@H](CN(C)C(=O)C2CCCCC2)[C@@H](C)CN([C@@H](C)CO)C(=O)c2cc(NC(=O)NC3CCCCC3)ccc2O1 | inactive |
| Cc1noc(C)c1NC(=O)Nc1ccc2c(c1)C(=O)N([C@H](C)CO)C[C@H](C)[C@H](CN(C)Cc1ccc(Cl)c(Cl)c1)O2 | inactive |
| COc1ccc(CN(C)C[C@@H]2OCCCC[C@H](C)Oc3ccc(NC(=O)Nc4ccc(OC)cc4)cc3C(=O)N([C@@H](C)CO)C[C@H]2C)cc1 | active |
| CNC(=O)CN(C#N)c1nc(C)cc(C)n1 | inactive |
| CN(C)Cc1cn(CC[C@H]2CC[C@H](NS(=O)(=O)c3ccccc3)[C@H](CO)O2)nn1 | inactive |
| C[C@H]1CCCCO[C@H](CN(C)C(=O)Nc2ccc(C(F)(F)F)cc2)[C@@H](C)CN([C@@H](C)CO)C(=O)c2cc(N(C)C)ccc2O1 | inactive |
| C[C@H](CO)N1C[C@H](C)[C@H](CN(C)C(=O)Nc2ccc3c(c2)OCO3)Oc2cc(C#Cc3ccncc3)ccc2S1(=O)=O | inactive |
| Cc1ccc(S(=O)(=O)Nc2ccc3c(c2)C(=O)N([C@H](C)CO)C[C@H](C)[C@@H](CN(C)S(=O)(=O)c2ccc(C)cc2)OCCCC[C@@H](C)O3)cc1 | inactive |
| COc1ccc(-c2cc(=O)c3c(OC)c(OC)c(OC)c(OC)c3o2)cc1 | inactive |
| Cc1cc(C(=O)Nc2cccc3c2O[C@@H](CN(C)Cc2ccncc2)[C@@H](C)CN([C@H](C)CO)C3=O)n(C)n1 | inactive |
| C[C@@H]1CN([C@@H](C)CO)S(=O)(=O)c2ccc(C#CCN(C)C)cc2O[C@H]1CN(C)Cc1ccc(F)cc1 | inactive |

| Compound | cytotoxicity call |
| --- | --- |
| Cc1noc(C)c1S(=O)(=O)Nc1cccc2c1O[C@@H](CN(C)Cc1ccccc1)[C@@H](C)CN([C@H](C)CO)C2=O | inactive |
| CC(C)Cc1nc2ccccc2[nH]1 | inactive |
| O=C(C[C@@H]1C[C@@H]2c3cc(NC(=O)c4ccc5c(c4)OCO5)ccc3O[C@@H]2[C@H](CO)O1)NCC(F)(F)F | inactive |
| COc1ccc(S(=O)(=O)Nc2ccc3c(c2)C(=O)N([C@H](C)CO)C[C@H](C)[C@H](CN(C)C(=O)Nc2ccc4c(c2)OCO4)OCCCC[C@H](C)O3)cc1 | inactive |
| COc1ccc(S(=O)(=O)N2C[C@H](O)COC[C@H]3O[C@@H](CC(=O)NCCCN(C)C)CC[C@@H]32)cc1 | inactive |
| C[C@H](CO)N1C[C@H](C)[C@H](CN(C)S(=O)(=O)c2cn(C)cn2)Oc2ccc(NS(=O)(=O)c3cn(C)cn3)cc2CC1=O | inactive |
| COc1cccc(S(=O)(=O)N2C[C@@H](O)COC[C@@H]3O[C@H](CC(=O)NCCCN4CCOCC4)CC[C@H]32)c1 | inactive |
| Cc1ccc(S(=O)(=O)Nc2ccc3c(c2)C(=O)N([C@@H](C)CO)C[C@H](C)[C@@H](CN(C)C(=O)Nc2ccc(C(F)(F)F)cc2)OCCCC[C@@H](C)O3)cc1 | active |
| Cc1noc(C)c1S(=O)(=O)Nc1ccc2c(c1)C(=O)N([C@H](C)CO)C[C@H](C)[C@@H](CN(C)Cc1ccc(Cl)c(Cl)c1)OCCCC[C@H](C)O2 | inactive |
| C[C@@H]1CN([C@H](C)CO)C(=O)c2cc(NS(=O)(=O)c3cccs3)ccc2O[C@H]1CN(C)S(=O)(=O)c1ccc(F)cc1 | inactive |
| C[C@@H]1CCCCO[C@@H](CN(C)CC2CCCCC2)[C@@H](C)CN([C@H](C)CO)C(=O)c2cc(NC(=O)Nc3ccc4c(c3)OCO4)ccc2O1 | active |
| COc1ccc(CN(C)C[C@H]2Oc3ccc(NC(=O)Nc4ccc(C(F)(F)F)cc4)cc3C(=O)N([C@H](C)CO)C[C@@H]2C)cc1 | inactive |
| C[C@@H]1CN([C@@H](C)CO)C(=O)Cc2cc(NC(=O)C3CC3)ccc2O[C@H]1CN(C)S(=O)(=O)c1cccs1 | inactive |
| O=C1NC(=O)[C@@H](c2ccccc2)N1 | inactive |
| C[C@H](CO)N1C[C@H](C)[C@@H](CN(C)Cc2ccc(-c3ccccc3)cc2)Oc2ccc(NC(=O)Nc3ccc(C(F)(F)F)cc3)cc2CC1=O | active |
| CC(=O)Oc1ccccc1C(=O)Nc1ncc([N+](=O)[O-])s1 | active |
| CN1CCN(C(=O)C[C@H]2CC[C@@H]3[C@@H](COc4ccc(NC(=O)C5CCCCC5)cc4C(=O)N3C)O2)CC1 | inactive |
| Cc1ccc(-c2nc(Nc3cccc(Cl)c3)sc2C)cc1 | inactive |
| O=C(C[C@@H]1CC[C@@H]2[C@H](COC[C@H](O)CN2Cc2cc(F)ccc2F)O1)N[C@@H]1CCN(Cc2ccccc2)C1 | inactive |
| COC[C@H]1CCCNC1 | inactive |
| Clc1ccc2c(c1)[C@H]1C=CC[C@@H]1[C@@H](c1ccccc1)N2 | inactive |
| CC=C1C2C=C(C)CC1(N)c1ccc(=O)[nH]c1C2 (configuration not stated) | inactive |

| Compound | cytotoxicity call |
| --- | --- |
| C[C@H](NC(=O)N(C)C[C@H]1OCc2ccccc2-c2c(n(C)c3ccccc23)C(=O)N([C@@H](C)CO)C[C@@H]1C)c1ccccc1 | inactive |
| CCN1CCCC1CNC(=O)c1cc(S(=O)(=O)CC)c(N)cc1OC (configuration not stated) | active |
| O=C(CN1CCOCC1)N[C@H]1CC[C@H](CCn2cc(C3CCCC3)nn2)O[C@@H]1CO | inactive |
| C[C@H]1CN([C@@H](C)CO)C(=O)c2cc(NC(=O)c3ccncc3)ccc2O[C@H]1CN(C)S(=O)(=O)c1cccs1 | inactive |
| COc1ccc2c3c(n(c2c1)C)[C@H](CO)N(CC1CCCC1)C[C@]13CCN(CC1)C(=O)Nc1ccccc1 | inactive |
| C[C@@H]1CN([C@@H](C)CO)C(=O)CCCn2nncc2CO[C@@H]1CN(C)C(=O)Nc1ccc(C(F)(F)F)cc1 | inactive |
| C[C@H](CO)N1C[C@H](C)[C@@H](CN(C)C(=O)NC2CCCCC2)OCCCC[C@H](C)Oc2ccc(NS(=O)(=O)c3ccc(F)cc3)cc2C1=O | inactive |
| C[C@H](CO)N1C[C@H](C)[C@@H](CN(C)C(=O)Nc2ccc3c(c2)OCO3)Oc2c(NC(=O)C3CCOCC3)cccc2C1=O | inactive |
| CC(C)NC(=O)Nc1ccc2c(c1)CC(=O)N([C@H](C)CO)C[C@H](C)[C@H](CN(C)Cc1ccc(Oc3ccccc3)cc1)O2 | inactive |
| CN(C)c1ccsc1C(=O)NN | inactive |
| Cc1ccc(C(=O)N(CCCN)[C@@H](c2nc3cc(Cl)ccc3c(=O)n2Cc2ccccc2)C(C)C)cc1 | active |
| C=CCNC(=O)[C@H]1[C@@H]2C(=O)O[C@@H](c3ccccc3)[C@@H](c3ccccc3)N2[C@@H](c2ccc(O)cc2)[C@]12C(=O)N(C(=O)OCCOC)c1ccc(C#CC3(O)CCCCCC3)cc12 | inactive |
| C[C@@H]1CCCCO[C@@H](CN(C)Cc2ccc3c(c2)OCO3)[C@@H](C)CN([C@H](C)CO)C(=O)c2cc(NC(=O)Nc3ccccc3)ccc2O1 | inactive |
| COc1ccc(S(=O)(=O)N(C)C[C@@H]2OCCCC[C@@H](C)Oc3ccc(NS(=O)(=O)c4ccc(Cl)cc4)cc3C(=O)N([C@H](C)CO)C[C@H]2C)cc1 | active |
| COc1ccc(S(=O)(=O)N(C)C[C@@H]2OCCCC[C@H](C)Oc3ccc(NC(=O)Nc4ccc(C(F)(F)F)cc4)cc3C(=O)N([C@H](C)CO)C[C@H]2C)cc1 | inactive |
| C[C@@H]1CN([C@@H](C)CO)C(=O)c2cccc(NC(=O)Nc3ccc(F)cc3)c2O[C@@H]1CN(C)S(C)(=O)=O | inactive |
| C[C@@H]1CN([C@H](C)CO)C(=O)c2cc(NS(=O)(=O)c3ccc(Cl)cc3)ccc2O[C@@H](C)CCCCO[C@@H]1CN(C)S(=O)(=O)c1ccc(Cl)cc1 | inactive |
| C[C@H](CO)N1C[C@H](C)[C@H](CN(C)Cc2ccc3c(c2)OCO3)OCCCC[C@H](C)Oc2ccc(NC(=O)Nc3ccc4c(c3)OCO4)cc2C1=O | active |
| CCS(=O)(=O)N1C[C@]2(C1)CN([C@@H](CO)c1[nH]c3cc(ccc3c12)OC)S(=O)(=O)c1cccc(c1)OC | inactive |
| CC(=O)N(C)C[C@H]1Oc2ncc(C#C[C@@H](C)O)cc2C(=O)N([C@@H](C)CO)C[C@H]1C | inactive |
